Data reported in PubChem BioAssay (NCI).
This is part of a sample that, as a whole, favours compounds with a hit. Of some 79,000 tested, about 15% had one in any assay. Activity calls are given as the source filed them. No stated cut-off is given here; in the data, active means growth inhibition above about 70%; inactive means the rest.

Key:
[1] = NCI Yeast Anticancer Drug Screen. Data for the rad52 strain (AID 147);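 further: 0% = growth of vehicle-treated control cultures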; settings: S. cerevisiae rad52 mutant growth inhibition, stronger effect = higher value
In short: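 Measured: yeast growth inhibition. System: strain with a defined DNA damage repair alteration. Reference: vehicle-treated control cultures.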

[2] = NCI Yeast Anticancer Drug Screen. Data for the wt1 strain (AID 149);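 further: 0% = growth of vehicle-treated wt1 cultures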; settings: S. cerevisiae wt1 strain (SPY 50644) growth inhibition, stronger effect = higher value
In short: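 Growth inhibition read against vehicle controls after compound exposure of the wt1 yeast strain.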

[3] = NCI Yeast Anticancer Drug Screen. Data for the rad50EPP+ strain (AID 151);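 further: 0% = growth of vehicle-treated control cultures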; settings: S. cerevisiae rad50 mutant strain, stronger effect = higher value
In short: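 One strain with a rad50 alteration (rad50EPP+) was compound-treated, its growth then compared to that of vehicle controls.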

[4] = NCI Yeast Anticancer Drug Screen. Data for the mgt1 strain (AID 153); settings: S. cerevisiae mgt1 mutant growth inhibition, stronger effect = higher value
In short: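 After exposure of the mgt1 yeast mutant to compound, growth was measured and reported as inhibition compared with vehicle controls.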

[5] = NCI Yeast Anticancer Drug Screen. Data for the rad50 strain (AID 155);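 further: 0% = growth of vehicle-only cultures of the same strain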; settings: S. cerevisiae rad50 strain growth inhibition, stronger effect = higher value
In short: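 Readout: growth inhibition relative to vehicle-treated cultures. Compound exposure was carried out in a genetically defined yeast strain deficient in DNA damage repair.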

[6] = NCI Yeast Anticancer Drug Screen. Data for the mec2-1 strain (AID 157); settings: S. cerevisiae mec2-1 strain, stronger effect = higher value
In short: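 Test agents were screened against the mec2-1 yeast strain, with defined DNA repair or cell cycle alteration. Growth was scored as inhibition against vehicle-only controls.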

[7] = NCI Yeast Anticancer Drug Screen. Data for the rad14 strain (AID 159);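 further: 0% = growth of vehicle-treated control cultures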; settings: S. cerevisiae rad14 strain growth inhibition, stronger effect = higher value
In short: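 Growth inhibition vs vehicle controls; genetically altered yeast strain (DNA damage repair defect) treated with test compounds.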

[8] = NCI Yeast Anticancer Drug Screen. Data for the sgs1 mgt1 strain (AID 161);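 further: 0% = growth of cultures given vehicle only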; settings: S. cerevisiae sgs1 mgt1 strain, stronger effect = higher value
In short: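 Read-out: growth inhibition vs vehicle controls. Cells: mutant yeast strain deficient in DNA damage repair.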

[9] = NCI Yeast Anticancer Drug Screen. Data for the cln2 rad14 strain (AID 165);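 further: 0% = growth equal to vehicle treated cultures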; settings: S. cerevisiae cln2 rad14 strain, stronger effect = higher value
In short: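 Growth of compound-exposed yeast (cln2 rad14 genotype) measured and expressed as inhibition relative to vehicle.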

[10] = NCI Yeast Anticancer Drug Screen. Data for the bub3 strain (AID 167); settings: S. cerevisiae bub3 mutant strain, stronger effect = higher value
In short: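 Readout: yeast growth inhibition, expressed relative to vehicle-only wells. The test organism is a mutant strain from a panel with lesions in DNA repair or checkpoint genes.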

[11] = NCI Yeast Anticancer Drug Screen. Data for the wt2 strain (AID 169);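 further: 0% = growth of vehicle-treated yeast cultures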; settings: S. cerevisiae wt2 strain growth inhibition, stronger effect = higher value
In short: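 Genetically defined yeast strains from a DNA-repair/cell-cycle panel were used. Compound-exposed yeast growth was measured, and the inhibition was calculated relative to vehicle treatment.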

[12] = NCI Yeast Anticancer Drug Screen. Data for the mlh1 strain (AID 171);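 further: 0% = growth of vehicle-treated control cultures of the same strain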; settings: S. cerevisiae mlh1 strain growth inhibition, stronger effect = higher value
In short: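 Here the genetically defined yeast mutant is grown with each compound, and the extent to which its growth falls below that of vehicle-exposed cells is reported.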

[13] = NCI Yeast Anticancer Drug Screen. Data for the sgs1 strain (AID 173);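 further: 0% = growth of vehicle-only control cultures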; settings: S. cerevisiae sgs1 mutant, stronger effect = higher value
In short: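 Relative growth inhibition, referenced to vehicle, was determined in a yeast strain with a defined alteration affecting DNA damage repair or cell cycle control after compound exposure.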

[14] = NCI Yeast Anticancer Drug Screen. Data for the mlh1 rad18 strain (AID 175); settings: S. cerevisiae mlh1 rad18 strain growth inhibition, stronger effect = higher value
In short: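 In this whole-cell yeast screen, a strain with altered DNA damage repair is challenged with compound, and its growth is measured against matched vehicle-treated controls.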

[15] = NCI Yeast Anticancer Drug Screen. Data for the rad18 strain (AID 177); settings: S. cerevisiae rad18 mutant growth inhibition, stronger effect = higher value
In short: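 Screen uses a yeast strain with a defined lesion in DNA damage repair; compound effect is read as loss of growth compared to untreated vehicle cultures.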

[16] = NCI Yeast Anticancer Drug Screen. Data for the CLN2oe strain (AID 163);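 further: 0% = growth of vehicle-only control cultures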; settings: S. cerevisiae CLN2oe strain, stronger effect = higher value
In short: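 Here, growth inhibition in a cell-cycle-altered yeast strain after compound exposure was quantified against vehicle control growth.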

[17] = at 5.0 µM (retest, dose inferred, filed as 0.5)
[18] = at 50.0 µM (retest, dose inferred, filed as 5.0)

Measured: growth inhibition

CCOC(=O)C1([Se]c2ccccc2)CCCC1=O (stereo unspecified)
inactive: [1]; at 1.2 µM 11% | [1]; at 3.7 µM 28% | [1]; at 11.0 µM 40% | [1]; at 33.0 µM 53% | [2]; at 1.2 µM 16% | [2]; at 3.7 µM 19% | [2]; at 11.0 µM 24% | [2]; at 33.0 µM 50% | [3]; at 1.2 µM -7% | [3]; at 3.7 µM 14% | [3]; at 11.0 µM 44% | [4]; at 1.2 µM -4% | [4]; at 3.7 µM -5% | [4]; at 11.0 µM 4% | [4]; at 33.0 µM 32% | [5]; at 1.2 µM 17% | [5]; at 3.7 µM 15% | [5]; [17] 16% | [5]; at 11.0 µM 23% | [5]; at 33.0 µM 44% | [5]; [18] 63% | [6]; at 1.2 µM 1% | [6]; at 3.7 µM -6% | [6]; [17] -18% | [6]; at 11.0 µM 9% | [6]; at 33.0 µM 30% | [6]; [18] 43% | [6]; at 100.0 µM -11% | [7]; at 1.2 µM -9% | [7]; at 3.7 µM 1% | [7]; at 11.0 µM -11% | [7]; at 33.0 µM 25% | [8]; [17] -3% | [8]; [18] 59% | [9]; [17] 14% | [9]; [18] 52% | [10]; at 1.2 µM -4% | [10]; at 3.7 µM 0% | [10]; [17] 10% | [10]; at 11.0 µM -13% | [10]; at 33.0 µM 13% | [11]; at 1.2 µM 2% | [11]; at 3.7 µM 21% | [11]; at 11.0 µM 22% | [11]; at 33.0 µM 49% | [12]; at 1.2 µM 8% | [12]; at 3.7 µM 6% | [12]; at 11.0 µM 33% | [12]; at 33.0 µM 58% | [13]; at 1.2 µM 22% | [13]; at 3.7 µM 42% | [13]; at 11.0 µM 56% | [14]; [17] 34% | [15]; at 1.2 µM 9% | [15]; at 3.7 µM 21% | [15]; at 11.0 µM 30% | [15]; at 33.0 µM 65%
active: [1]; at 100.0 µM 92% | [2]; at 100.0 µM 91% | [3]; at 33.0 µM 87% | [3]; at 100.0 µM 96% | [4]; at 100.0 µM 85% | [5]; at 50.0 µM 84.2% | [5]; at 100.0 µM 92% | [6]; at 50.0 µM 71.8% | [7]; at 100.0 µM 94% | [8]; at 50.0 µM 84.2% | [9]; at 50.0 µM 73.2% | [10]; [18] 82% | [10]; at 50.0 µM 81.2% | [10]; at 100.0 µM 90% | [11]; at 100.0 µM 88% | [12]; at 100.0 µM 83% | [13]; at 33.0 µM 75% | [13]; at 100.0 µM 97% | [14]; [18] 87% | [14]; at 50.0 µM 76.6% | [15]; at 100.0 µM 91%

OC1CCCC2CCC[N-]C12.OC1CCCC2CCC[N-]C12.[O]=[V][OH] (stereo unspecified)
active: [1]; at 3.7 µM 98% | [1]; at 11.0 µM 98% | [1]; at 33.0 µM 97% | [1]; at 100.0 µM 97% | [2]; at 11.0 µM 85% | [2]; at 33.0 µM 93% | [2]; at 100.0 µM 96% | [3]; at 3.7 µM 96% | [3]; at 11.0 µM 96% | [3]; at 33.0 µM 95% | [3]; at 100.0 µM 95% | [5]; at 3.7 µM 95% | [5]; [17] 99% | [5]; at 11.0 µM 95% | [5]; at 33.0 µM 95% | [5]; [18] 97% | [5]; at 50.0 µM 86.8% | [5]; at 100.0 µM 95% | [6]; at 3.7 µM 86% | [6]; [17] 99% | [6]; at 11.0 µM 98% | [6]; at 33.0 µM 98% | [6]; at 50.0 µM 90.1% | [6]; at 100.0 µM 96% | [7]; at 3.7 µM 89% | [7]; at 11.0 µM 98% | [7]; at 33.0 µM 97% | [7]; at 100.0 µM 97% | [8]; [18] 98% | [8]; at 50.0 µM 91.5% | [16]; at 3.7 µM 78% | [16]; at 11.0 µM 93% | [16]; at 33.0 µM 95% | [16]; at 100.0 µM 96% | [9]; [18] 97% | [9]; at 50.0 µM 79.8% | [10]; at 3.7 µM 89% | [10]; [17] 99% | [10]; at 11.0 µM 98% | [10]; at 33.0 µM 98% | [10]; [18] 95% | [10]; at 50.0 µM 90.8% | [10]; at 100.0 µM 97% | [11]; at 11.0 µM 92% | [11]; at 33.0 µM 93% | [11]; at 100.0 µM 96% | [12]; at 11.0 µM 79% | [12]; at 33.0 µM 88% | [12]; at 100.0 µM 95% | [13]; at 11.0 µM 83% | [13]; at 33.0 µM 89% | [13]; at 100.0 µM 94% | [14]; [17] 99% | [14]; at 50.0 µM 86.8% | [15]; at 3.7 µM 95% | [15]; at 11.0 µM 96% | [15]; at 33.0 µM 96% | [15]; at 100.0 µM 96%
inactive: [1]; at 1.2 µM 54% | [2]; at 1.2 µM -4% | [2]; at 3.7 µM 67% | [3]; at 1.2 µM 47% | [5]; at 1.2 µM 47% | [6]; at 1.2 µM 3% | [6]; [18] 66% | [7]; at 1.2 µM 8% | [8]; [17] 19% | [16]; at 1.2 µM -12% | [9]; [17] 46% | [10]; at 1.2 µM 10% | [11]; at 1.2 µM -17% | [11]; at 3.7 µM 68% | [12]; at 1.2 µM -25% | [12]; at 3.7 µM 50% | [13]; at 1.2 µM 17% | [13]; at 3.7 µM 69% | [14]; [18] 64% | [15]; at 1.2 µM 46%

Nc1nc(-c2ccccc2)c(-c2ccccc2)[se]1
inactive: [1]; at 1.2 µM 3% | [1]; at 3.7 µM 3% | [1]; at 11.0 µM 0% | [1]; at 33.0 µM 12% | [1]; at 100.0 µM 28% | [2]; at 1.2 µM -2% | [2]; at 3.7 µM -1% | [2]; at 11.0 µM -1% | [2]; at 33.0 µM -2% | [2]; at 100.0 µM 3% | [3]; at 1.2 µM -1% | [3]; at 3.7 µM 7% | [3]; at 11.0 µM 9% | [3]; at 33.0 µM 18% | [3]; at 100.0 µM 25% | [4]; at 1.2 µM -3% | [4]; at 3.7 µM 1% | [4]; at 11.0 µM 0% | [4]; at 33.0 µM 2% | [4]; at 100.0 µM 12% | [5]; at 1.2 µM 7% | [5]; at 3.7 µM 4% | [5]; [17] 7% | [5]; at 11.0 µM 5% | [5]; at 33.0 µM 16% | [5]; [18] 10% | [5]; at 50.0 µM 51.1% | [5]; at 100.0 µM 32% | [6]; at 1.2 µM -1% | [6]; at 3.7 µM 1%
